Assay outcomes as filed in PubChem BioAssay.
ALDH1A1 block: inhibitors of human aldehyde dehydrogenase 1A1; Purified ALDH1A1, NADH fluorescence, propionaldehyde substrate; 220,000 tested, 7.3% active; P00352; Potency, µM (doses to about 75.3 µM), for the others: at the highest dose activity, negative = inhibition, most hits filed as inhibitors;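 also: potency is read from the fitted curve at half-maximal effect; plate controls were no enzyme wells and a reference inhibitor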
PNC assembly inh: perinucleolar compartment assembly inhibition; 140,000 tested, 3.1% active; PC3M PTB-GFP, PNC prevalence imaging, 16 h; stronger effect = lower value; activity change (PNC), negative = inhibition, % at 10 µM;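 active = readout at or below -70, meaning at least 70% loss of cells showing the perinucleolar compartment, a nuclear body marking cancer cells; inconclusive = readout between -30 and a set limit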;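 also: plate controls were DMSO wells for no effect and camptothecin positive control wells for full effect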
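PC3M cells stably expressing PTB-GFP, 750–1000 cells/well, treated 16 h at 37 °C with compound (23 nl of library stock), in duplicate. After paraformaldehyde fixation and Hoechst stain, imaged at 20x; PNC prevalence scored by image analysis.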
12-hLO inh: blocks human 12-lipoxygenase activity; purified 12-hLO, xylenol orange hydroperoxide absorbance; Potency, µM (highest dose often 57.1 µM), for the others: top-dose activity change, negative = inhibition, hits mostly inhibitors; 150,000 tested, 0.12% active; active = well fitted inhibition curve with a large enough effect; inconclusive = small, poorly fitted or top-dose-only effect; also: potency is read from the fitted curve at half-maximal effect; nearly all actives have a fitted effect of over 55% in size
Target sequence (P18054 whole entry, looked up): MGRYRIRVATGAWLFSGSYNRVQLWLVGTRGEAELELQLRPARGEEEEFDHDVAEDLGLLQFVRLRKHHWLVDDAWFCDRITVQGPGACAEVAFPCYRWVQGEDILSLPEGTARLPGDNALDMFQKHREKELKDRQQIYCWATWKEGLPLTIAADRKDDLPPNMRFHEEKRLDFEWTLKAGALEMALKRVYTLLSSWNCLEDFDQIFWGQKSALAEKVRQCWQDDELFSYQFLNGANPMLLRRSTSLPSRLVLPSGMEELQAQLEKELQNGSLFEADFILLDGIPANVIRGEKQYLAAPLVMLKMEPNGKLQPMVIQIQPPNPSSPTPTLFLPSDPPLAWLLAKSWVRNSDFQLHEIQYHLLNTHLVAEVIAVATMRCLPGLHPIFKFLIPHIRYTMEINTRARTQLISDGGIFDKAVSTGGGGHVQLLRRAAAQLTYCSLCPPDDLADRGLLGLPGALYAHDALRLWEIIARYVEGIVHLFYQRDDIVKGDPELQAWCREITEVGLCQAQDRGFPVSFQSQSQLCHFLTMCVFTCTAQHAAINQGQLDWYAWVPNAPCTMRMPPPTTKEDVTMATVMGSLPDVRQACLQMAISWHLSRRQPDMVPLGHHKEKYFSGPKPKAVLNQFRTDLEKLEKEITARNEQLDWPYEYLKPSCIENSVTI
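Xylenol orange chromogenic assay: hydroperoxide from 12hLO oxidises Fe(II), giving red-shifted Fe(III)-XO absorbance. Conditions: 150 nM enzyme, 40 uM arachidonic acid, 25 mM Hepes pH 7.0, 0.01% Triton X-100, 30 min, room temperature.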
HPGD block: blocks human HPGD enzyme activity; P15428; purified HPGD, NADH fluorescence kinetic, PGE2 substrate; Potency, µM, for the others: at the highest dose activity change, negative = inhibition, most hits filed as inhibitors; 150,000 tested, 4.3% active; AID 894; also: potency is read from the fitted curve at half-maximal effect
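20 nM HPGD preincubated 15 min at room temperature with compound in 50 mM Tris-HCl pH 8, 0.01% Tween 20. Started with 1 mM NAD+ and 30 uM prostaglandin E2; NADH fluorescence (360/450 nm) read 5 times over 30-s intervals, last minus first.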
Lamin A splicing: changes lamin A minigene splicing in HeLa cells. Potency, µM (doses to about 46.1 µM), for inactives: at the top dose ratio change, negative = inhibition, hits mostly inhibitors. HeLa LMNA splicing GFP/RFP minigene ratio, 48 h. 200,000 tested, 0.01% active; active = well fitted inhibition curve with a large enough effect in the signal ratio, with a control signal flat, not every such curve was filed as active; inconclusive = small, poorly fitted or top-dose-only effect, or effect the other way, or a change in a side signal; the % refers to the signal ratio; also: potency is read from the fitted curve at half-maximal effect
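S3 HeLa stable clones carrying a lamin A-EGFP splicing minigene plus DsRed2 were seeded at 600 cells/well in Opti-MEM with 2% FBS, pin-dosed and incubated 48 h at 37°C. Acumen cytometry (488 nm) gave the GFP/RFP total-intensity ratio.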
* hit, by the source's call; ? = inconclusive; / = no result shown; [ ] = another dose, or the depositor's remark. This is a sample that favours compounds with a hit; in the whole collection about 10% have one here. Unless noted, calls follow the shape of the dose curve; as a rule, active = well fitted inhibition curve with a large enough effect (not every such curve was filed as active); inconclusive = small, poorly fitted or top-dose-only effect, or another doubt; inactive = no such curve, though single readings can be large or run the other way. Unless noted, % is scaled to controls: 0 for no effect and ±100 for the full control effect.

SMILES | ALDH1A1 block | PNC assembly inh | 12-hLO inh | HPGD block | Lamin A splicing
O=C(NCC1CC1)[C@H]1C[C@@H]1[C@H](NP(=O)(c1ccccc1)c1ccccc1)c1ccccc1 | 5% | / | -2% | -7% | /
OC[C@H](S)CS | 0.1µM* | / | -7%[11.4 µM] | -10% | ?
O[C@@](CCN1CCCCC1)(c1ccccc1)C1CCCCC1 | -6%[20.9 µM] | / | 0%[25.6 µM] | -5% | 1%
NCCSCCC(=O)O | 6%[13.5 µM] | / | -1%[11.4 µM] | -10% | /
Cc1c(C(=O)OCCOc2ccccc2)[nH]c2c1C(=O)CCC2 | -15% | -14 | 5% | -18% | ?
Cc1nc2ncnn2c(N2CCN(C(=O)Cc3cccs3)CC2)c1C | 7.9µM* | -15 | -14% | -23% | ?
CCCCC/C=C\C/C=C\CCCCCCCC(=O)NCC(=O)O | 4% | / | 3% | -12% | /
CCOC(=O)c1c(C)oc2c1c(C(c1cccnc1)N1CCN(C)CC1)c(O)c1ccccc12 (configuration not stated) | 13µM* | -13 | -28% | -28% | ?
COC(=O)N1C(C2CC2)=Cc2ccccc2C1CC(C)=O (configuration not stated) | 2% | / | 2%[11.4 µM] | -4% | -3%[9.22 µM]
CSc1nc(C)cc(-n2cc(F)c(=O)[nH]c2=O)n1 | 1% | 31 | 0% | 14µM* | 1%
COc1ccc(OC)cc1 | -6% | / | -4% | -3% | /
CCOc1ccccc1CNS(=O)(=O)c1ccc(-c2coc(C)n2)cc1 | / | / | / | / | -7%[46 µM]
COc1ccc(NS(=O)(=O)c2ccc3nc(COc4ccc(Cl)c(C)c4)[nH]c3c2)cc1 | -13% | -106* | -13% | / | ?
COC(=O)c1ccccc1-c1ccc(C(c2c(C)[nH][nH]c2=O)c2c(C)[nH][nH]c2=O)o1 | 11% | / | / | / | /
CN(C(=O)CSCC(=O)O)C1CCCCC1 | 2µM* | ? | 1% | -10% | -5%
O=S(=O)(c1cnc(Cl)c(Cl)c1)N1CCN(c2ncccn2)CC1 | 0.79µM* | / | / | / | /
CCS(=O)(=O)c1nc(S(=O)(=O)c2ccc(Cl)cc2)c(NCc2ccccn2)s1 | 13µM* | / | / | / | /
CCCc1cnc2c(c1SCC(=O)N1CCC(C)CC1)c(=O)n(C)c(=O)n2C | / | / | / | / | -5%[46 µM]
COC1=C(Nc2ccccc2)C(=O)c2ccccc2C1=O | 2.2µM* | ? | -9% | 10µM* | ?
N#CCCSC(=S)[C@H]1CCCC1=N | 4%[13.5 µM] | / | 0%[11.4 µM] | -8% | /
CN(C)c1ccc(C2NCCS2)cc1 (configuration not stated) | 1µM* | ? | 3% | -18% | -2%
COc1cc(OC)c(-c2nnc3n(CCc4ccccc4)c(=O)c4ccccc4n23)cc1OC | ? | -19 | 2% | -23% | -9%
C/C(=C\C(=O)c1ccncc1)Nc1ccccc1O | 2% | -2 | -1% | 14µM* | ?
Cn1c(N)c(C(=O)COC(=O)Cn2cc(C(F)(F)F)ccc2=O)c(=O)n(C)c1=O | 7% | ? | 0% | 16µM* | 22%
COC(=O)[C@H](N)Cc1ccc(Cl)cc1 | / | / | -3% | / | /
SMILES | ALDH1A1 block | PNC assembly inh | 12-hLO inh | HPGD block | Lamin A splicing
Cc1cccc(NC(=S)NNC(=S)NCc2ccccc2)c1 | 1.6µM* | 20 | -22% | ? | ?
Cn1c(=O)c(-c2ccc(Cl)cc2)nc2cnc(Oc3cccc(Cl)c3)nc21 | -14% | / | / | / | ?
Cc1cc(C)c(Nc2cc(S(=O)(=O)O)c(N)c3c2C(=O)c2ccccc2C3=O)c(C)c1 | 25µM* | 1 | -2% | ? | -3%
CCOC(=O)C1CCCN(C(=O)c2ccc(OC)c([N+](=O)[O-])c2)C1 (configuration not stated) | 4.5µM* | -95* | -1% | -5% | 4%
CCOC(=O)C(=CNc1ccc(NC2=NCC(C)S2)cc1)C(=O)OCC (configuration not stated) | 3% | ? | -1% | 14µM* | ?
O=C(c1ccc(F)cc1)N1CCN(Cc2ccccc2Br)CC1 | ? | -99* | -4% | -3% | -2%
CN[C@]1(C)[C@@H]2CC[C@@H](C2)C1(C)C | / | / | -3% | / | /
O=C(c1ccco1)N1CCn2cccc2C1c1ccccc1 (configuration not stated) | 1.3µM* | / | / | / | /
Cc1ccc(CNC(=O)C(C)OC(=O)c2ccco2)cc1 (configuration not stated) | 3% | ? | -1% | -13% | 1%
CO[C@@H]1COC(=O)[C@H](C)NC(=O)C/C=C\[C@@H](C)[C@H](OC)COC(=O)[C@H](C)NC(=O)C/C=C\[C@H]1C | 0%[13.5 µM] | / | / | / | /
CCn1c(=NC(=O)CN2C(=O)CCC2=O)sc2c(C)cc(C)cc21 | -8% | 24 | -4% | 14µM* | 3%
O=C(CSc1nc2ccccc2s1)NNC(=O)Nc1ccc(Cl)c(Cl)c1 | 2% | ? | 3% | -6% | -7%
COCCN=C1Sc2nc3c(C)cccc3cc2CN1Cc1ccco1 | 3.5µM* | 4 | -20% | 22µM* | ?
CCN(CCN(C)C)C(=O)c1ccc2c(c1NCCO)C(=O)c1ccccc1C2=O | 14µM* | / | / | / | /
COC(=O)C1CCN(c2cc(=O)n(-c3ccccc3Cl)c(=O)[nH]2)CC1 | 18µM* | ? | -1% | -8% | 3%
O=C(Oc1ccc2c(=O)c(Oc3ccc4ccccc4c3)coc2c1)c1cccnc1 | -11% | -21 | 5% | -17% | ?
Cc1ccc(Cn2c(SCc3cccnc3)nc3c2c(=O)n(C)c(=O)n3C)cc1 | 2% | -5 | 0% | 8% | 14%
COc1ccc(-c2noc(CCC(=O)Nc3ccc4c(c3)OCCO4)n2)cc1 | ? | -15 | 3% | -26% | -17%
O=C(NCCOc1nc(N2CCCCC2)nc(N2CCOCC2)n1)Nc1ccccc1 | 8.9µM* | -107* | -1% | -8% | -1%
COC(=O)NC1C=CCCC1C(C)=O (configuration not stated) | -3% | / | 1% | -4% | /
COc1ccc(/C=N/NC(=O)CNc2ccc(Br)cc2)c(C(=O)O)c1OC | -8% | / | / | / | /
CC1CCCC(NC(=O)CSc2ccc(F)cc2)C1C (configuration not stated) | ? | / | / | / | -16%[9.22 µM]
Cc1cccc(N=C2NC(=O)/C(=C/C=C/c3ccco3)S2)c1C | 2.8µM* | 25 | ? | 7.9µM* | -2%
COc1ccc(/C(N)=N/OC(=O)N2CCOCC2)cc1 | 16% | / | / | / | ?
O=C(NCc1ccco1)c1ccc(COc2ccccc2Cl)cc1 | ? | 57 | 1% | 14µM* | -11%
